Methyltransferases – Primary Screen for Target Class Profiling of Small Molecule Inhibitors of Methyltransferases | purified enzyme, MTase-Glo SAH luminescence; stronger effect = lower value | calls only at 40 µM | 3.9% of 25,000 active | AID 1745853, 2022; call rule not given here
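Each enzyme was reacted with SAM and its substrate, with compounds tested once at 40 uM; SAH formed was read by MTase-Glo luminescence.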
Numbers without * were called inactive; i = inactive; + = active, no number; ! = not active in a repeat. The sample as a whole holds a higher share of hits than the screen did. On the % scale 0 is the no-effect control and ±100 the full control effect.

SMILES	Methyltransferases
CC#C[C@@H](CC(=O)O)c1ccc(OCc2cccc(-c3ccc(C(F)(F)F)cc3)c2)cc1	+
CC(C)NC(=O)CSc1nnc2n(Cc3ccc(F)cc3)c(=O)c3ccccc3n12	i
CCOC(=O)c1cc2n(n1)CC(C)(C(=O)NC1CCCC1)N(c1ccc(C)c(F)c1)C2=O (stereo unspecified)	i
CCCC1c2ccc(C)n2CCN1C(=O)Nc1cc(Cl)ccc1OC (stereo unspecified)	i
COc1cc2ncnc(-n3nc(-c4ccccn4)nc3N)c2cc1OC	i
C=C1[C@H]2[C@H](O[C@@H]3O[C@H](COC(=O)/C=C/c4cc(OC)c(O)c(OC)c4)[C@@H](O)[C@H](O)[C@H]3O)OC=C(C(=O)O)[C@H]2C[C@@H]1O	+
CC1=CC(=O)CC(C)(C)C1/C=C/C(C)O[C@@H]1O[C@H](CO)[C@@H](O)[C@H](O)[C@H]1O[C@@H]1OC[C@](O)(CO)[C@H]1O (stereo partly specified)	i
CC1CCC(NC(=O)C2(C)Cn3c(cc4occc43)C(=O)N2Cc2ccc(OC(C)C)cc2)CC1 (stereo unspecified)	i
C/C=C/c1cc(OC)c2c(c1)[C@@H](C)[C@@H](c1ccc(O)c(OC)c1)O2	+
CCN(CC)CCN(Cc1ccc(-c2ccc(C(F)(F)F)cc2)cc1)C(=O)Cn1c(SCc2ccc(F)cc2)nc(=O)c2c1CCC2	+
OC[C@H]1O[C@@H](n2cnc3c(NC4CCCCC4)ncnc32)[C@H](O)[C@@H]1O	i
Cc1ccc(C)c(Nc2nn3c(=O)c4ccc(C(=O)NC5CCCCC5C)cc4nc3s2)c1 (stereo unspecified)	i
CNC(=O)[C@H]1O[C@@H](n2cnc3c(NCc4ccc(N)cc4)ncnc32)[C@H](O)[C@@H]1O	i
Fc1ccccc1CN1CCNc2cnc(OCc3cccnc3)cc2C1	i
Cc1c(CN2CCN(S(C)(=O)=O)CC2)sc2c(N3CCOCC3)nc(-c3cnc(N)nc3)nc12	+
COc1ccc(OC)c2c1cc1n2CC(C)(C(=O)NC2CCCC(C)C2C)N(Cc2ccco2)C1=O (stereo unspecified)	i
C[C@H]1c2cccc(O)c2C(O)=C2C(=O)[C@]3(O)C(O)=C(C(N)=O)C(=O)[C@@H](N(C)C)[C@@H]3[C@@H](O)[C@@H]21	+
CN1CCN(Cc2ccc(CC3CCN(S(=O)(=O)c4cccc(F)c4)CC3)cc2)CC1	i
Cc1ccc2c(cnn2C(=O)CCC(=O)N2CCN(c3ccccc3)CC2)c1	i
CN(C)CCCN1c2ccccc2Sc2ccc(Cl)cc21	i
COc1cc2ncnc(Nc3ccc(F)c(Cl)c3)c2cc1NC(=O)/C=C/CN1CCCCC1	+
O=C(O)CCc1cc2ccoc2cc1O[C@@H]1O[C@H](CO)[C@@H](O)[C@H](O)[C@H]1O	i
CCOC(=O)c1cc2n(n1)CC(C)(C(=O)NC1CCCCCC1)N(c1ccc(CC)cc1)C2=O (stereo unspecified)	i
COc1ccc(Nc2nc3c(S(=O)(=O)c4ccc(C)cc4)nnn3c3ccccc23)cc1	i
CC[C@@]1(O)C(=O)OCc2c1cc1n(c2=O)Cc2cc3c(CN(C)C)c(O)ccc3nc2-1	+!
SMILES	Methyltransferases
CCN1CCN(C(=O)c2ccc(-c3nnc4ccc(NC(=O)C5CC5)cn34)cc2)CC1	i
CCC(C)Nc1nc2c(S(=O)(=O)c3ccc(C(C)C)cc3)nnn2c2ccccc12 (stereo unspecified)	i
O=S(=O)(NCCn1c(-c2ccccc2)nc2ccccc21)c1cc(F)ccc1F	i
CC(C)CCn1c(=O)c2ccc(C(=O)NC(C)C)cc2n2c(=O)n(CC(=O)NC(C)C)nc12	i
CC(C)OCCCn1c(=O)c2ccccc2n2c(CCC(=O)N3CCN(c4ccc(F)cc4)CC3)nnc12	i
COc1ccc(NC(=O)CCc2nnc3n(Cc4ccc(Cl)cc4)c(=O)c4ccccc4n23)cc1	i
COc1ccc(N2C(=O)c3ccc(-c4ccco4)n3CC2(C)C(=O)NC2CCCC2)cc1Cl (stereo unspecified)	i
NCc1ccc(Oc2ncnc3ccccc23)cc1	i
CC(C)CCn1c(=O)c2ccccc2n2c(=O)n(CC(=O)Nc3ccc(Cl)cc3)nc12	i
CCc1ccc(CN2C(=O)c3c(C(=O)OC)ncn3CC2(C)C(=O)NC2CCCCCC2)cc1 (stereo unspecified)	i
CCOc1cc2c(cn1)NCCN(Cc1ccncc1Cl)C2	i
CC1(C(=O)NC2CCCCCC2)Cn2c(ccc2-c2ccco2)C(=O)N1CCCN1CCOCC1 (stereo unspecified)	i
Cc1ccc(-c2n[nH]n3c2nc(=O)c2ccc(C(=O)NCc4ccc(Cl)cc4)cc23)cc1	i
O=C(NCc1ccc2c(c1)OCO2)c1n[nH]nc1Nc1ccc(Cl)cc1	i
